Compound activity from PubChem BioAssay.
Most compounds without a hit are left out; they make up all but 3.2% or so of the library.
CRFR2-BP ag = agonists of CRF-BP/CRF-R2 complex, primary screen, cell-based, HEK293, calcium dye fluorescence, uHTS | CRF-binding protein / CRF receptor 2 complex (human) | calcium dye fluorescence (FLIPR); percent of saturating CRF peptide response | activation, % at 13.2 µM | actives 0.46% (n = 350,000) | AID 588473, 2011;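 active = activation of at least 50%, plus an integration ratio under a set limit after plate pattern correction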;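 note: plate controls were neutral control wells without compound for no effect and CRF at EC100 for full effect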
PfG6PD inh = PfG6PD enzyme inhibitors, primary screen, biochemical, fluorescence intensity, uHTS | AID 504690, 2011 | PfGluPho enzyme, NADPH resazurin-diaphorase fluorescence | actives 0.78% (n = 350,000) | inhibition, % at 20 µM | glucose-6-phosphate dehydrogenase-6-phosphogluconolactonase (Plasmodium falciparum 3D7);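 active = inhibition reaching at least a set limit at 20 µM in the primary screen, cut at about 59% in these data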;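 note: 0% = DMSO wells with substrate and 100% = DMSO wells lacking glucose-6-phosphate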
H9c2 protect = cardioprotection against H2O2-induced cell death, primary screen, uHTS, H9c2 cells, ATPLite luminescence. H9c2 cardiomyocytes, H2O2 injury protection, 2 h. protection from H2O2 cell death, % at 20 µM. actives 0.63% (n = 360,000);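 active = compounds giving at least 50% protection of heart cells from peroxide-induced death in the single-dose screen, raw or plate-pattern-corrected value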;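 note: 0% = DMSO wells with peroxide and 100% = DMSO wells without peroxide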
FAS TE block = FAS thioesterase domain inhibitors, primary screen, biochemical, fluorescence intensity, uHTS | Fatty acid synthase (Homo sapiens), P49327 | recombinant FAS-TE, OMFH fluorogenic substrate, fluorescence endpoint | inhibition, % at 15 µM | actives 0.67% (n = 360,000) | AID 602261, 2012;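 active = compounds whose normalised, plate-corrected inhibition of enzyme fluorescence in the single-dose primary screen is 50% or more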;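 note: 0% = DMSO with enzyme and 100% = substrate without enzyme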
Target sequence (P49327 whole entry, looked up, the tested form may be a part): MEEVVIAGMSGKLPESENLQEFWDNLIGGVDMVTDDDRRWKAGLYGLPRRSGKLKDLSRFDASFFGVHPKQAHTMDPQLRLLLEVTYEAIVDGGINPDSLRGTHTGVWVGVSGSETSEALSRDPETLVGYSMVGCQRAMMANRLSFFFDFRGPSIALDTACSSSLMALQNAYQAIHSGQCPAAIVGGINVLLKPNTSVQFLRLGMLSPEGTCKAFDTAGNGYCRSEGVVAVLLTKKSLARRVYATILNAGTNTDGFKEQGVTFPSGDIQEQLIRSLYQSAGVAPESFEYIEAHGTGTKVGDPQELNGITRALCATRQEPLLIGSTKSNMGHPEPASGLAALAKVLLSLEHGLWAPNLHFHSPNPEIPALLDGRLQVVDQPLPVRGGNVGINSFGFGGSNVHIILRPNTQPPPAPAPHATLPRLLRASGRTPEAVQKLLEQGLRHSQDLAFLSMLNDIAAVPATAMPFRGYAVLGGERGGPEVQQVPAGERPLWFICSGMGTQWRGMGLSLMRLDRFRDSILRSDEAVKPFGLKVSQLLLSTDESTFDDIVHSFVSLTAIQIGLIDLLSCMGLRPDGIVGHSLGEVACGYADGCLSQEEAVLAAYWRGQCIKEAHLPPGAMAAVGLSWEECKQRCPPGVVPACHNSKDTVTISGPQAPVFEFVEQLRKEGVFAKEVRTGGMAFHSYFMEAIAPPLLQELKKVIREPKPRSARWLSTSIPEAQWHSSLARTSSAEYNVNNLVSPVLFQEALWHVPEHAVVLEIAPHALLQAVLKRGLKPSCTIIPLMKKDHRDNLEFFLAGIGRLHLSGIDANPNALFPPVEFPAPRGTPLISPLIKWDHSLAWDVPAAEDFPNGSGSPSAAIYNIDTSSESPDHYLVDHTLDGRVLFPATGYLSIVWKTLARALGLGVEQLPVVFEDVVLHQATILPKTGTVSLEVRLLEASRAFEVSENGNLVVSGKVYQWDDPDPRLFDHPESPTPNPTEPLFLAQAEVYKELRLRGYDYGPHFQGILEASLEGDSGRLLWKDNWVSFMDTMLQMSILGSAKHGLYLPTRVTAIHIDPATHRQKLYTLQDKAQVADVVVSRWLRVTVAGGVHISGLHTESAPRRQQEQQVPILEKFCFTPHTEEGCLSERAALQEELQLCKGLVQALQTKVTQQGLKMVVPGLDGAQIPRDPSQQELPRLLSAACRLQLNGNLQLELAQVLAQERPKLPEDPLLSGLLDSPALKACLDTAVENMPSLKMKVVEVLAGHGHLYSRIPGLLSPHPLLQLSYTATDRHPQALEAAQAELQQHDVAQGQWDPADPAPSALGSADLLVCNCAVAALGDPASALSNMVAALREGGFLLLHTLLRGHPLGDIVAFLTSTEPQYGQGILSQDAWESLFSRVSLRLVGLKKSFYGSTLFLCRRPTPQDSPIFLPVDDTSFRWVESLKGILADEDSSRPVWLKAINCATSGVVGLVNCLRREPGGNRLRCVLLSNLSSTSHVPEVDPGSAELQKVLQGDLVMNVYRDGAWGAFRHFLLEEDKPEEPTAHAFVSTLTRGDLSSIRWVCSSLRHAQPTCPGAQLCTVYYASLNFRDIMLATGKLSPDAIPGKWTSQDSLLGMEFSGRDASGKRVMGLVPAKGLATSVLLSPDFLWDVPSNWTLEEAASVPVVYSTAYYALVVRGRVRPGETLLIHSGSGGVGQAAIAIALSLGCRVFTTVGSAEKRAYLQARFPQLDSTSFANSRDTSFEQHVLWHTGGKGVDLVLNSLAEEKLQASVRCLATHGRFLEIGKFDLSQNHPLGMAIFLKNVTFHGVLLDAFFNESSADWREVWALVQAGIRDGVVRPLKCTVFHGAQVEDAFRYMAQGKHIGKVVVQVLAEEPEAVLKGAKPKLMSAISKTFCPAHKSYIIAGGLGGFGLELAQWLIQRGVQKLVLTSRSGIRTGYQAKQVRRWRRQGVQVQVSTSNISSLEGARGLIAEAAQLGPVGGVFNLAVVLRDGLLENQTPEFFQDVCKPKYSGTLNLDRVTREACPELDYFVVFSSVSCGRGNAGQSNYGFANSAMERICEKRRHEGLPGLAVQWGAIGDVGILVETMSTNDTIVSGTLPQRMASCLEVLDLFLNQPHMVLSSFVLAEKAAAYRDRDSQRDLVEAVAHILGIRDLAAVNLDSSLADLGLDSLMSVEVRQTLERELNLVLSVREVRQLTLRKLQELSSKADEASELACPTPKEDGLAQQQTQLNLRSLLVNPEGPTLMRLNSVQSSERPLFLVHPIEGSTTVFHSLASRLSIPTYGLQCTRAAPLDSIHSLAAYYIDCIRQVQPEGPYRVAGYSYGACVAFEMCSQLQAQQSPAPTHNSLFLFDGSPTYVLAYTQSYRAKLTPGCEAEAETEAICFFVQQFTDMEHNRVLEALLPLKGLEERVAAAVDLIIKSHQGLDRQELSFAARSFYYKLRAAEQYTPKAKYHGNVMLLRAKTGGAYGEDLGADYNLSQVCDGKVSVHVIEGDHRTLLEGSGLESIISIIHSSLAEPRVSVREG
CRFBP-R2 block = antagonists of CRF-BP/CRF-R2 complex, primary screen, cell-based, HEK293, calcium dye fluorescence, uHTS. inhibition, % at 11.8 µM. CRF-induced calcium fluorescence. actives 0.59% (n = 350,000);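 active = inhibition of the ligand-induced calcium signal above about 50% at the single tested concentration, limit read from the data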
aDG glyco up = activators of alpha-DG glycosylation, primary screen, uHTS, Pro5-aDG cells, AlphaScreen. activation, % at 10 µM. actives 0.22% (n = 360,000). alpha-DG glycosylation AlphaScreen (IIH6); 0% Pro5, 100% B10-LARGE cell signal. AID 624168, 2012;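 active = activation of at least 8% versus controls, or a plate z-score of at least 8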;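 note: Pro5 are CHO cells carrying HIG-tagged alpha-DG that lacks glycosylation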
An asterisk follows results filed as active; . = no result given.

SMILES	CRFR2-BP ag	PfG6PD inh	H9c2 protect	FAS TE block	CRFBP-R2 block	aDG glyco up
c1ccc(CCNc2nc(-c3ccncc3)cs2)cc1	-2	-6	-11	-2	-2	1
CSc1ccccc1-c1nc(-c2ccncc2)no1	-1	17	-5	6	12	0
O=C1NC2(CCCCC2)C(=O)N1CC(=O)N1CCc2ccccc21	-3	-20	5	-8	-9	0
CC(NC(=O)Nc1nnc(C(F)(F)F)s1)(C(F)(F)F)C(F)(F)F	59*	9	-35	-6	28	0
CC(=O)Nc1ccc(NS(=O)(=O)c2c(Cl)cccc2Cl)cc1	3	14	8	-2	3	0
COc1ccc(CCN2CC(C(=O)NCc3cccc4[nH]ccc34)CCC2=O)cc1 (stereo unspecified)	1	-5	6	3	0	0
O=C(Cc1ccccc1)c1c[nH]c(C(=O)NCCCN2CCOCC2)c1	1	-14	-5	-2	-5	0
Nc1nc(-c2ccco2)nn1S(=O)(=O)c1ccccc1	6	-9	-1	-5	5	0
Cc1ccc(/C(O)=C/c2nc3ccccc3oc2=O)cc1	60*	-39	-15	-10	-60	0
Cc1c(C(=O)Nc2ccccc2F)sc2ncn(CC(=O)N3CCOCC3)c(=O)c12	0	-9	9	-2	1	0
N#C/C(=C\c1ccc(N2CCCCC2)o1)C(=O)Nc1cccc(Br)c1	312*	3	-15	-117	-265	0
O=C(NCC(=O)N(Cc1ccccc1)C(C(=O)NC1CCCCC1)c1ccco1)c1ccco1 (stereo unspecified)	1	-30	97*	2	-5	0
COCCCNc1nc2ccccc2[nH]c1=O	0	-18	-5	-5	1	0
OC(c1ccccc1)c1nc(-c2ccc3c(c2)OCO3)cs1 (stereo unspecified)	.	.	0	4	.	0
CC(C)N1CCc2c(sc(NC(=O)c3cc4cc([N+](=O)[O-])ccc4s3)c2C(N)=O)C1	134*	18	-26	12	-137	4
O=C1NC(=O)C(=C2CCOC2=O)N1	-2	-2	-1	-8	7	0
CC(C)CC(NC(=O)/C(=C/c1ccco1)NC(=O)c1ccc(Br)o1)C(=O)O (stereo unspecified)	3	-11	9	-4	58*	0
O=C(Nc1ccccc1Cl)C(Cl)C(=O)c1ccccc1 (stereo unspecified)	-4	-6	21	-3	23	0
Nc1c(-c2cccc(Cl)c2)cnc2c(-c3ccccc3)cnn12	4	-2	-6	-2	-41	0
O=[N+]([O-])c1cc2oc3c(c2c(C=NCc2ccccc2)c1O)CCCC3	3	22	61*	1	-61	0
Nc1ncnc(NNC(=O)CNC(=O)c2c(F)cccc2Cl)c1[N+](=O)[O-]	3	23	0	-5	101*	0
Oc1c(Cl)cccc1C=Nc1cc(C(F)(F)F)ccc1N1CCCC1	-1	14	5	1	5	0
COc1ccc(CN(C(=O)c2ccc(C)cc2)C2CCS(=O)(=O)C2)cc1 (stereo unspecified)	0	6	6	-2	64*	0
C/C(=N/NC(=O)c1ccncc1)c1cc2ccc(O)cc2oc1=O	191*	8	6	-159	-38	0
Cc1cccc(S(=O)(=O)NCCNS(=O)(=O)c2cccc(C)c2)c1	-2	9	-5	-4	-7	0
SMILES	CRFR2-BP ag	PfG6PD inh	H9c2 protect	FAS TE block	CRFBP-R2 block	aDG glyco up
O=c1c2ccccc2sn1-c1cc(S(=O)(=O)N2CCOCC2)ccc1N1CCOCC1	-1	111*	-17	-8	-21	0
O=c1cc[nH]c2c(Cl)cccc12	-2	4	19	-2	92*	0
COc1cc([N+](=O)[O-])cc(/C=N/NC(=O)C(C)Nc2ccccc2C)c1O (stereo unspecified)	-2	-34	63*	37	8	0
COc1ccc(CN2CCSCC2)cc1C	69*	-8	5	-10	21	0
COc1ccc(C(=O)N/N=C(\c2ccccc2)c2ccccn2)cc1	-4	-11	60*	-3	40	1
CCOC(=O)c1cc(=O)c2ccc(OCC(=O)Nc3ccc(F)cc3)cc2o1	-4	0	9	1	-10	0
Cc1ccc(NS(=O)(=O)c2cccc(C(=O)NC3CCN(Cc4ccccc4)CC3)c2)cc1	-1	-2	-18	3	-16	1
O=C(CSC1=NNC(c2ccccn2)S1)Nc1cccc(Cl)c1 (stereo unspecified)	0	-18	61*	8	-6	0
CCOc1ccc(NS(=O)(=O)c2ccc(C(=O)N3CCCC(C)C3)cc2)cc1 (stereo unspecified)	55*	3	-24	3	-26	2
COc1cc(-c2nnc(-c3cc(-c4ccccc4)nc4ccccc34)o2)cc(OC)c1OC	5	2	56*	11	-4	0
CC(C)(C)NC(=O)C(c1ccco1)N(C(=O)Cn1nnc(-c2ccc(F)cc2)n1)c1ccccc1F (stereo unspecified)	2	11	26	15	11	-1
COc1cccc(C2CC(c3cccs3)=NN2C(=S)Nc2ccccc2)c1OC (stereo unspecified)	3	5	2	35	81*	-1
CCC(=O)N1CCC2(CC1)Oc1ccc(Cl)cc1C(=O)C21CC(c2ccccc2)=NO1 (stereo unspecified)	1	-3	15	11	6	0
CCN(Cc1ccc(OC)c(F)c1)C(C)C(=O)Nc1ccc(S(=O)(=O)N2CCCC2)cc1 (stereo unspecified)	4	7	-12	25	4	0
N#CC(C#N)=C1C=C2C=C(N3CCOCC3)CCC2CC1 (stereo unspecified)	248*	-6	10	-163	-266	-1
Cc1cc(C(F)(F)F)c(C#N)c(SCC(=O)Nc2nc3ccccc3s2)n1	80*	2	-12	3	-164	0
CCCCCCc1cc2cc(C(=O)NCc3ccccc3)c(=N)oc2cc1O	175*	-10	-17	-25	-109	0
Cc1cccc(NC(=O)COC(=O)c2c(-c3ccccc3)noc2C)c1	2	-1	1	12	-10	0
COc1cc(-c2cc(C(=O)OCC(=O)NC3CC3)c3ccccc3n2)cc(OC)c1OC	-2	10	64*	6	8	0
